Results reported in PubChem BioAssay (EPA / NIEHS).
Inconclusive results are not listed. Calls of active or inactive are those of the source. Rule for the calls, unless noted: active = hit-call score of the fitted dose curve at least 0.9, where 1 is the maximum; inconclusive = response in the unintended direction; inactive = score below 0.9.

Tests used:
[1] = read-out: glucuronosyltransferase (UGT1A1), UGT1A1 (gene 54658); assay: CLD_UGT1A1_24hr: CellzDirect (CLD) Gene Expression Assay for glucuronosyltransferase (UGT1A1) at 24 hours (AID 2283696)
Outline: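 Primary human hepatocytes from two donor preparations were dosed (0.2% DMSO vehicle) and harvested at 24 h; UGT1A1 mRNA induction was quantified by chemiluminescent qNPA, fitted as gain relative to DMSO.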

[2] = read-out: ABC Transporter (ABCB11), ABCB11 (gene 8647); assay: CLD_ABCB11_48hr: CellzDirect (CLD) Gene Expression Assay for ABC Transporter (ABCB11) at 48 hours (AID 2283697)
Outline: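 Primary human hepatocytes from two donor preparations dosed daily for two days at multiple concentrations; 0.2% DMSO vehicle. ABCB11 mRNA at 48 h by quantitative nuclease protection assay, chemiluminescence; fitted for induction versus DMSO.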

[3] = read-out: Cytochrome P450 3A4 (Homo sapiens) (UniProt P08684); assay: CLD_CYP3A4_48hr: CellzDirect (CLD) Gene Expression Assay for xenobiotic metabolism (CYP3A4) at 48 hours (AID 2283698)
Outline: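 Primary human hepatocytes from two donor preparations dosed daily for two days with multiple chemical concentrations, 0.2% DMSO vehicle. CYP3A4 mRNA at 48 h by quantitative nuclease protection assay, chemiluminescence, positive fit versus DMSO; cytotoxicity flagged morphologically.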

[4] = read-out: xenobiotic metabolism (CYP1A2), CYP1A2 (gene 1544); assay: CLD_CYP1A2_48hr: CellzDirect (CLD) Gene Expression Assay for xenobiotic metabolism (CYP1A2) at 48 hours (AID 2283703)
Outline: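 Primary human hepatocytes from two donor preparations were dosed daily for two days at multiple concentrations in 0.2% DMSO vehicle. CYP1A2 mRNA was measured at 48 hours by chemiluminescent quantitative nuclease protection assay, with gain of signal fitted versus DMSO and cytotoxicity annotated from morphology.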

[5] = read-out: Glyceraldehyde-3-phosphate dehydrogenase (Homo sapiens) (UniProt P04406); assay: CLD_GAPDH_48hr: CellzDirect (CLD) Gene Expression Assay for Baseline Control (Glyceraldehyde 3-phosphate dehydrogenase) at 48 hours (AID 2283706);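 note: active means higher GAPDH mRNA than DMSO vehicle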
Outline: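 Primary human hepatocytes dosed daily for two days with fresh chemical at multiple concentrations, 0.2% DMSO vehicle; GAPDH mRNA measured at 48 h by quantitative nuclease protection assay with chemiluminescence, fitted upward relative to DMSO as background control.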

[6] = read-out: Cytochrome P450 2B6 (Homo sapiens) (UniProt P20813); assay: CLD_CYP2B6_48hr: CellzDirect (CLD) Gene Expression Assay for xenobiotic metabolism (CYP2B6) at 48 hours (AID 2283699);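 note: actives raise transcript level above DMSO so potency reflects induction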
Outline: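 Primary human hepatocytes dosed daily for two days over multiple concentrations, 0.2% DMSO vehicle; CYP2B6 mRNA quantified at 48 h by qNPA chemiluminescence. Induction fitted as gain of signal versus DMSO; cytotoxicity annotated by morphology.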

[7] = read-out: Cytochrome P450 2C9 (Homo sapiens) (UniProt P11712); assay: CLD_CYP2C9_48hr: CellzDirect (CLD) Gene Expression Assay for xenobiotic metabolism (CYP2C9) at 48 hours (AID 2283701; active = hit-call score of the fitted dose curve at least 0.9, where 1 is the maximum; inactive = score below 0.9)
Outline: (§1)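 Primary human hepatocytes (two donor preparations) dosed daily for two days with test chemicals, 0.2% DMSO vehicle; harvested at 48 h. mRNA induction quantified by qNPA chemiluminescence, fitted for gain of signal against DMSO baseline; cytotoxicity annotated from phase-contrast morphology.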

[8] = read-out: Broad substrate specificity ATP-binding cassette transporter ABCG2 (Homo sapiens) (UniProt Q9UNQ0); assay: CLD_ABCG2_48hr: CellzDirect (CLD) Gene Expression Assay for ABC Transporter (ABCG2) at 48 hours (AID 2283704);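 for AC50: potency for induction of ABCG2 mRNA above the DMSO baseline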
Outline: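 Primary human hepatocytes from two donors, dosed daily for 2 days, 0.2% DMSO vehicle, several concentrations. ABCG2 mRNA at 48 h by qNPA chemiluminescence, gain fitted versus DMSO; cytotoxicity flagged by morphology.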

[9] = read-out: xenobiotic metabolism (CYP1A1), CYP1A1 (gene 1543); assay: CLD_CYP1A1_48hr: CellzDirect (CLD) Gene Expression Assay for xenobiotic metabolism (CYP1A1) at 48 hours (AID 2283705)
Outline: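 Primary human hepatocytes from two donors dosed daily for two days at multiple concentrations, 0.2% DMSO vehicle; CYP1A1 mRNA induction at 48 h by qNPA chemiluminescence. Cytotoxicity noted by phase-contrast morphology.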

[10] = read-out: xenobiotic metabolism (CYP2C9), CYP2C9 (gene 1559); assay: CLD_CYP2C9_48hr: CellzDirect (CLD) Gene Expression Assay for xenobiotic metabolism (CYP1A2) at 48 hours (AID 2283701)
Outline: as §1

Sequence of Broad substrate specificity ATP-binding cassette transporter ABCG2 (Homo sapiens) (Q9UNQ0 whole entry, looked up): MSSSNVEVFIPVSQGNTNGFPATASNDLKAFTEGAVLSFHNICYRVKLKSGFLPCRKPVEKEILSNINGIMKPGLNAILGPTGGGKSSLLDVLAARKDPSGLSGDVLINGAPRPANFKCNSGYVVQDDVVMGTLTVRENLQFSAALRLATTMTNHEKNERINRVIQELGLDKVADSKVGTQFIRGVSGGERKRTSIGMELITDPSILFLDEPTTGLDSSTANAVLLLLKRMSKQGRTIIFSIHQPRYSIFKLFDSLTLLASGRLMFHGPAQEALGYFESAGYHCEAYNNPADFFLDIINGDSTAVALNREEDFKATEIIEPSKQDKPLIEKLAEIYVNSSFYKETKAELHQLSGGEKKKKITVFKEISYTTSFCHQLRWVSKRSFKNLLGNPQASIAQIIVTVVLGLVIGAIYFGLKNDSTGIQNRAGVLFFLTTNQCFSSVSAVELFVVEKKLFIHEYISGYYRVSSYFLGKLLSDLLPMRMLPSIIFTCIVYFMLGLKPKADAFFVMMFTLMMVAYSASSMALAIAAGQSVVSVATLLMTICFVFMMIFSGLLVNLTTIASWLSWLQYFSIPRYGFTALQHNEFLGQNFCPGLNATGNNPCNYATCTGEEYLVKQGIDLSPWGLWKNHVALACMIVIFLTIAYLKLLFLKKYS
Sequence of Glyceraldehyde-3-phosphate dehydrogenase (Homo sapiens) (P04406 whole entry, looked up): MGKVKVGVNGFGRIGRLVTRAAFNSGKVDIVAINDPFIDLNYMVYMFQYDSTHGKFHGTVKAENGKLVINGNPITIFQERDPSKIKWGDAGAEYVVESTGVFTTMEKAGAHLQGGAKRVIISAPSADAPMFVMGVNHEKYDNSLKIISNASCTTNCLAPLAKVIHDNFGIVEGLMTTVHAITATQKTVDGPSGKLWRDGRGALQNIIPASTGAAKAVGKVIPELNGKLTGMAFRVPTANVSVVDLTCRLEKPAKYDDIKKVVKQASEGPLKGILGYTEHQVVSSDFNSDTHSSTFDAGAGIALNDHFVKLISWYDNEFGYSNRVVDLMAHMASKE
Sequence of Cytochrome P450 3A4 (Homo sapiens) (P08684 whole entry, looked up): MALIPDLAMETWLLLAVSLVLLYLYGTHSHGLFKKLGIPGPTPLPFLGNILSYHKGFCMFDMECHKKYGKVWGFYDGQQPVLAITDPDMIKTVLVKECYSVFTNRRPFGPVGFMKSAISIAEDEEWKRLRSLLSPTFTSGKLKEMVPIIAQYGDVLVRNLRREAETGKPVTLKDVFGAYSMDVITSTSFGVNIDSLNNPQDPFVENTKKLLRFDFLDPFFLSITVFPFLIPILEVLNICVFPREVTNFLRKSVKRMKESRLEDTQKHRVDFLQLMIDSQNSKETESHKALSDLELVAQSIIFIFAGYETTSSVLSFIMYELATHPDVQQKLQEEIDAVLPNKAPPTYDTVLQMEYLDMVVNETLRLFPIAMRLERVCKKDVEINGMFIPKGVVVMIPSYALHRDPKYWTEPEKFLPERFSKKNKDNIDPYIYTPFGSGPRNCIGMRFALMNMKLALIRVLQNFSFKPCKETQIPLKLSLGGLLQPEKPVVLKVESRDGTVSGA

SMILES: CN(C)NC(=O)CCC(=O)O
- outcome [1]: inactive
- outcome [2]: inactive
- outcome [3]: inactive
- outcome [4]: inactive
- outcome [5]: inactive

SMILES: CCCCSP(=O)(SCCCC)SCCCC
- outcome [2]: inactive
- AC50 [3]: 20 µM (active)
- AC50 [6]: 4.3 µM (active)
- outcome [7]: inactive
- AC50 [4]: 3.04 µM (active)
- AC50 [8]: 33.5 µM (active)
- AC50 [9]: 4.08 µM (active)

SMILES: CCOP(=O)(NC(C)C)Oc1ccc(SC)c(C)c1 (stereo unspecified)
- outcome [1]: inactive
- AC50 [6]: 10.7 µM (active)
- outcome [7]: inactive
- AC50 [4]: 5.87 µM (active)
- outcome [9]: inactive

SMILES: CCCCOC(=O)c1ccccc1C(=O)O
- outcome [2]: inactive
- outcome [3]: inactive
- outcome [4]: inactive
- outcome [8]: inactive
- outcome [5]: inactive

SMILES: CNC(=O)ON=C(SC)C(=O)N(C)C
- outcome [1]: inactive
- outcome [7]: inactive
- outcome [4]: inactive
- outcome [8]: inactive
- outcome [9]: inactive
- outcome [5]: inactive

SMILES: CNc1cnn(-c2cccc(C(F)(F)F)c2)c(=O)c1Cl
- outcome [1]: inactive
- AC50 [3]: 13.6 µM (active)
- outcome [7]: inactive
- AC50 [4]: 5.39 µM (active)
- AC50 [9]: 5.37 µM (active)

SMILES: CCCCN(CC)c1c([N+](=O)[O-])cc(C(F)(F)F)cc1[N+](=O)[O-]
- AC50 [1]: 9.11 µM (active)
- AC50 [3]: 6.48 µM (active)
- AC50 [4]: 5.9 µM (active)
- outcome [8]: inactive
- AC50 [9]: 20 µM (active)

SMILES: C=C(C)[C@H]1Cc2c(ccc3c2O[C@@H]2COc4cc(OC)c(OC)cc4[C@@H]2C3=O)O1
- AC50 [2]: 3.73 µM (active)
- AC50 [8]: 0.309 µM (active)
- AC50 [9]: 2 µM (active)

SMILES: C#CCC1=C(C)C(OC(=O)C2C(C=C(C)C)C2(C)C)CC1=O (stereo unspecified)
- AC50 [3]: 14.1 µM (active)
- outcome [7]: inactive
- AC50 [4]: 20 µM (active)
- outcome [8]: inactive
- AC50 [9]: 33 µM (active)

SMILES: FC(F)C(F)(F)OCC(Cn1cncn1)c1ccc(Cl)cc1Cl (stereo unspecified)
- AC50 [3]: 1.89 µM (active)
- AC50 [4]: 1.27 µM (active)
- outcome [8]: inactive
- AC50 [9]: 8.06 µM (active)

SMILES: CCc1cnc(C2=NC(C)(C(C)C)C(=O)N2)c(C(=O)O)c1 (stereo unspecified)
- outcome [3]: inactive
- outcome [4]: inactive
- outcome [8]: inactive
- outcome [9]: inactive
- outcome [5]: inactive

SMILES: O=[N+]([O-])c1cc(C(F)(F)F)c(Cl)c([N+](=O)[O-])c1Nc1ncc(C(F)(F)F)cc1Cl
- outcome [3]: inactive
- AC50 [4]: 0.499 µM (active)
- AC50 [9]: 0.627 µM (active)

SMILES: CCCOCC(=Nc1ccc(Cl)cc1C(F)(F)F)n1ccnc1
- AC50 [3]: 1.89 µM (active)
- AC50 [4]: 0.687 µM (active)
- AC50 [8]: 20 µM (active)
- AC50 [9]: 6.01 µM (active)
- outcome [5]: inactive

SMILES: COP(=O)(OC)C(O)C(Cl)(Cl)Cl (stereo unspecified)
- outcome [2]: inactive
- outcome [8]: inactive

SMILES: COP(=O)(OC)OC(Br)C(Cl)(Cl)Br (stereo unspecified)
- outcome [3]: inactive
- outcome [6]: inactive
- outcome [4]: inactive
- outcome [9]: inactive
- outcome [5]: inactive

SMILES: CC(=NC#N)N(C)Cc1ccc(Cl)nc1
- outcome [3]: inactive
- outcome [7]: inactive
- outcome [4]: inactive
- outcome [9]: inactive
- outcome [5]: inactive

SMILES: C[N+]1(C)CCCCC1
- outcome [2]: inactive
- AC50 [10]: 0.0004 µM (active)
- outcome [4]: inactive
- outcome [8]: inactive
- outcome [5]: inactive

SMILES: CSc1nnc(C(C)(C)C)c(=O)n1N
- outcome [7]: inactive
- AC50 [4]: 2.97 µM (active)
- outcome [5]: inactive

SMILES: CC(C)N(C(=O)SCC(Cl)=C(Cl)Cl)C(C)C
- AC50 [3]: 3.07 µM (active)
- outcome [7]: inactive
- outcome [4]: inactive
- outcome [9]: inactive
- outcome [5]: inactive

SMILES: CCOP(=S)(OCC)OC(Cl)C(Cl)(Cl)Cl (stereo unspecified)
- AC50 [3]: 9.51 µM (active)
- outcome [7]: inactive
- AC50 [4]: 9.25 µM (active)
- outcome [8]: inactive
- outcome [9]: inactive

SMILES: CC[C@H](C)[C@H]1O[C@]2(C=C[C@@H]1C)C[C@@H]1C[C@@H](C/C=C(\C)[C@@H](O[C@H]3C[C@H](OC)[C@@H](O[C@H]4C[C@H](OC)[C@@H](NC)[C@H](C)O4)[C@H](C)O3)[C@@H](C)/C=C/C=C3\CO[C@@H]4[C@H](O)C(C)=C[C@@H](C(=O)O1)[C@]34O)O2
- outcome [2]: inactive
- outcome [3]: inactive
- outcome [8]: inactive
- outcome [5]: inactive

SMILES: CCCSP(=O)(OCC)SCCC
- outcome [7]: inactive
- outcome [4]: inactive
- outcome [8]: inactive
- outcome [5]: inactive

SMILES: CCCOc1nn(C(=O)NS(=O)(=O)c2ccccc2C(=O)OC)c(=O)n1C
- outcome [2]: inactive
- AC50 [3]: 36.4 µM (active)
- outcome [4]: inactive
- outcome [8]: inactive
- outcome [5]: inactive

SMILES: CON=C(C(=O)OC)c1ccccc1CON=C(C)c1cccc(C(F)(F)F)c1
- AC50 [3]: 13.1 µM (active)
- outcome [6]: inactive
- outcome [7]: inactive
- outcome [4]: inactive
- outcome [8]: inactive
- AC50 [9]: 20 µM (active)

SMILES: CCc1cccc(C)c1N(C(=O)CCl)C(C)COC (stereo unspecified)
- AC50 [3]: 3.97 µM (active)
- outcome [7]: inactive
- outcome [4]: inactive
- outcome [8]: inactive
- AC50 [9]: 20 µM (active)
- outcome [5]: inactive

SMILES: CSc1nc(NC(C)C)nc(NC(C)C)n1
- AC50 [3]: 3.24 µM (active)
- outcome [7]: inactive
- AC50 [4]: 1.64 µM (active)
- AC50 [9]: 20 µM (active)

SMILES: CCOP(=S)(OCC)Oc1ccc([N+](=O)[O-])cc1
- AC50 [3]: 2.92 µM (active)
- AC50 [4]: 2.97 µM (active)
- AC50 [9]: 3.61 µM (active)

SMILES: Nc1c(Cl)cc([N+](=O)[O-])cc1Cl
- outcome [3]: inactive
- AC50 [6]: 6.25 µM (active)
- AC50 [4]: 4.29 µM (active)
- AC50 [9]: 4.01 µM (active)
- outcome [5]: inactive

SMILES: Cc1ccn2nc(S(=O)(=O)Nc3c(F)cccc3F)nc2n1
- AC50 [3]: 3.97 µM (active)
- outcome [6]: inactive
- outcome [7]: inactive
- outcome [4]: inactive
- outcome [8]: inactive

SMILES: CCOP(=S)(OCC)Oc1ccc2c(C)c(Cl)c(=O)oc2c1
- outcome [2]: inactive
- AC50 [6]: 1.01 µM (active)
- outcome [7]: inactive
- AC50 [4]: 0.414 µM (active)
- outcome [8]: inactive
- AC50 [9]: 1.89 µM (active)

SMILES: Cc1nn(-c2cc(NS(C)(=O)=O)c(Cl)cc2Cl)c(=O)n1C(F)F
- AC50 [3]: 2.46 µM (active)
- AC50 [6]: 6.7 µM (active)
- outcome [4]: inactive
- outcome [9]: inactive
- outcome [5]: inactive

SMILES: CNC(=O)Oc1cccc2c1OC(C)(C)O2
- outcome [4]: inactive
- outcome [9]: inactive

SMILES: CCC(=NOC/C=C/Cl)C1=C(O)CC(C2CCOCC2)CC1=O (stereo unspecified)
- outcome [2]: inactive
- outcome [7]: inactive
- outcome [4]: inactive
- outcome [5]: inactive

SMILES: C#CC(C)(C)NC(=O)c1cc(Cl)cc(Cl)c1
- outcome [3]: inactive
- outcome [7]: inactive
- AC50 [4]: 0.348 µM (active)
- outcome [9]: inactive
